HCV inh: qHTS Assay for Inhibitors of Hepatitis C Virus (HCV). Huh7.5.1 HCVcc-Cre infection, luciferase reporter, 44 h. Potency, µM (series often up to 41.8 µM), actives largely listed as inhibitors. 340,000 compounds, 3.4% hits. AID 651820, 2012; active = well fitted inhibition curve with a large enough effect; inconclusive = small, poorly fitted or top-dose-only effect, or another doubt; inactive = no such curve, though single readings can be large or run the other way
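Infectious HCVcc-Cre (~0.5 moi) was added to cells just after compound, with cells seeded 4 h earlier at 1,000 per well. Luciferase activity after 44 h culture reported infection; substrate was incubated 15 min at room temperature before reading.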
Lassa entry inh: qHTS for Inhibitors of binding or entry into cells for Lassa Virus; AID 540256, 2011; Lassa virus pseudotype entry inhibition, cell reporter; Potency, µM (titrated, usually from 37.9 µM), most hits filed as inhibitors; 300,000 compounds, 1.2% hits; calls by dose curve; tested in HEK293 cells; note: nearly all actives have a fitted effect of over 50% in size
FMDV antiviral: High Throughput Screening for Foot and Mouth Disease Virus Antivirals. FMDV antiviral cell-based qHTS. 410,000 compounds, 1.2% hits. AID 1159524, 2015. Potency, µM (top dose mostly 57.9 µM), usual class: inhibitors; calls by dose curve; tested in HEK293T cells; note: read-out not given here; nearly all actives have a fitted effect of over 45% in size
HCMV inh: qHTS Assay for inhibitors of the human cytomegalovirus (HCMV); 410,000 compounds, 4.5% hits; activity change, negative = inhibition, % at 57.5 µM; HFF cells, HCMV-luciferase reporter, 72 h; hits give low values; in the data active = activity change below about -60%; inconclusive = no clear call, values can overlap the other calls; inactive = above about -39%
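Inhibition of viral replication was scored as loss of reporter luminescence in HFFs infected with HCMV-luciferase (MOI 1 PFU/cell) for 72 h; compounds tested at 2 doses, normalized to buffer and Salinomycin controls.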
Marburg entry inh: qHTS for inhibitors of binding or entry into cells for Marburg Virus; Marburg virus pseudotyped entry inhibition, cell reporter; Potency, µM (series often up to 37.8 µM), usual class: inhibitors; 300,000 compounds, 1.8% hits; calls by dose curve; tested in HEK293 cells
Of the large screens only hits and unclear results are named; the others gave an inactive call; ! = not active in a repeat. This is a sample that favours compounds with a hit; in the whole collection about 7.9% have one here.

Cc1nc2ccccn2c(=O)c1NC(=O)c1ccc(F)c(F)c1	none (no result: HCV inh, Marburg entry inh)
COc1ccc(-c2cc(-c3ccccc3)c(C#N)c(S(C)(=O)=O)n2)cc1	Lassa entry inh inconclusive, FMDV antiviral 40µM, HCMV inh -66, Marburg entry inh inconclusive
O=C(Nc1cccc(Cl)c1)Nc1nnc(CC2=CCCCC2)s1	HCV inh inconclusive, FMDV antiviral inconclusive, HCMV inh -98.4
COc1ccc(O[C@H]2C=C[C@@H](c3ccccc3)O[C@H]2CON=C2c3cc(OC)ccc3O[C@H](c3cccc(OC)c3)[C@H]2O)cc1	Marburg entry inh inconclusive (no result: HCV inh, FMDV antiviral, HCMV inh)
CCc1ccc(CNC(=O)c2ccc3c(Cl)c4c(nc3c2)CCCC4)cc1	Lassa entry inh inconclusive (no result: HCV inh)
CCOC(=O)c1cnc2ccc(C)cc2c1N(C)Cc1ccccc1	Lassa entry inh inconclusive, HCMV inh -60, Marburg entry inh inconclusive
O=C(CSCc1nc2ccccc2[nH]1)N1CCN(c2ccc(F)cc2)CC1	HCV inh 13µM, FMDV antiviral 35µM, Marburg entry inh inconclusive
O=C(Nc1ccccc1)C1CCCN1C(=O)Nc1ccccc1[N+](=O)[O-] (configuration not stated)	HCMV inh -62
COc1ccc(C2C(C(N)=O)=C(C)Nc3nc(CCCO)nn32)c(OC)c1 (configuration not stated)	none (no result: HCV inh)
COc1ccc(N(Cc2ccccc2)C(=O)c2nc(SC)ncc2Cl)cc1	Marburg entry inh inconclusive (no result: HCV inh)
Nc1ccc2c(c1)C(=O)c1ccccc1-2	HCV inh inconclusive, Marburg entry inh inconclusive
COc1cc2c(C#CCCCO)c(-c3ccsc3)oc(=O)c2cc1OC	HCV inh 3.2µM, HCMV inh -61 (no result: Lassa entry inh, Marburg entry inh)
COc1ccc(NC(=O)CN(C)C(=O)C(Sc2ccccc2)c2ccccc2)cc1 (configuration not stated)	HCV inh inconclusive, HCMV inh -72 (no result: Lassa entry inh, Marburg entry inh)
CC(C)Cn1cnc2c(c(-c3ccccc3)c(-c3ccccc3)n2Cc2ccco2)c1=N	HCV inh 11µM, Lassa entry inh 6.3µM, FMDV antiviral inconclusive, Marburg entry inh 2.8µM
COc1cc(SC)ccc1C(=O)Nc1ccc2c(c1)OCCO2	HCV inh inconclusive, Lassa entry inh 12µM, Marburg entry inh inconclusive
COc1cc2c(C#Cc3cccnc3)c(-c3ccsc3)oc(=O)c2cc1OC	HCV inh 6.3µM (no result: Lassa entry inh, Marburg entry inh)
CC[C@@H](NC(=O)[C@@H](Cc1ccccc1)NC(=O)CC[C@H]1O[C@@H](n2ccc(=O)[nH]c2=O)[C@H](O)[C@@H]1O)c1ccccc1	none (no result: HCV inh, Lassa entry inh, Marburg entry inh)
NC(=S)N/N=C/c1cccc(/C=N/NC(N)=S)c1	none
CCCC(=O)N1CCN(c2nc(CC(C)C)c3c(c2C#N)CCC3)CC1	HCV inh inconclusive, Lassa entry inh 12.6µM, FMDV antiviral inconclusive, HCMV inh inconclusive, Marburg entry inh inconclusive
CCOC(=O)/C=C/[C@H](CCCCOCc1ccccc1)NC(=O)C(F)(F)F	none (no result: HCV inh, Lassa entry inh, FMDV antiviral, Marburg entry inh)
CCN1CCc2c(sc(NC(=O)Nc3ccc(Cl)c(Cl)c3)c2C(N)=O)C1	HCV inh inconclusive, Marburg entry inh inconclusive
COc1ccc(C2=NN(C)C(=NCc3ccccc3)SC2)cc1	HCV inh 7.94µM
CCOC(=O)CCN1C(=O)[C@@H]2[C@H]3[C@H](O)[C@H](O)CC(=NOCc4ccccc4)[C@@H]3CC[C@H]2C1=O	Lassa entry inh inconclusive (no result: HCV inh, FMDV antiviral, HCMV inh)
CC1(C)CC(=O)C2=C(C1)O[C@@]1(CCCCN3C(=O)c4ccccc4C3=O)Cc3ccccc3[C@H]2O1	none (no result: HCV inh, Lassa entry inh, FMDV antiviral, HCMV inh)
Cn1cnc(S(=O)(=O)N2CCN(C(c3ccc(F)cc3)c3ccc(F)cc3)CC2)c1	HCMV inh inconclusive
C=CC[C@@H]1C=CC(ON=CC[C@@H]2C=C[C@@H](OC(C)=O)[C@@H](COC(C)=O)O2)[C@H](CO)O1 (some centres not stated)	none (no result: HCV inh, Lassa entry inh, FMDV antiviral, HCMV inh)
O=C(CSc1nc2cc(Cl)ccc2s1)NCC1CCCO1 (configuration not stated)	Marburg entry inh inconclusive
CC(/C=N/NC(=O)CSc1nnc(SCc2ccccc2)s1)=C\c1ccco1	none
ClCc1nc2ccccc2c2ccccc12	FMDV antiviral inconclusive
COc1ccc(N2CCN(C(=O)CSc3nnnn3-c3ccc4c(c3)OCCO4)CC2)cc1	HCV inh 7.9µM, Lassa entry inh 2.9µM, HCMV inh inconclusive (no result: FMDV antiviral)
COc1ccc2c(OC)cc(-c3ccccc3)nc2c1	HCV inh 10µM
O=C(CSc1ccccn1)Nc1nc2ccccc2s1	HCMV inh -66, Marburg entry inh inconclusive
O=c1cc(-c2c(F)c(F)c(F)c(F)c2F)oc2ccccc12	HCV inh 5.01µM, Lassa entry inh inconclusive, HCMV inh inconclusive, Marburg entry inh 18.3µM (no result: FMDV antiviral)
C[C@H](NC(=O)[C@H]1N2C(=O)c3ccccc3C2SC1(C)C)C(=O)N1CCC[C@H]1C(=O)O (some centres not stated)	HCV inh 1µM (no result: Lassa entry inh, Marburg entry inh)
COc1ccc(OC)c(NC(=O)c2cc(S(=O)(=O)NCc3ccco3)ccc2F)c1	HCV inh 25.1µM, Marburg entry inh inconclusive
O=C(COc1ccc(CNC[C@H]2O[C@@H](n3ccc(=O)[nH]c3=O)[C@H](O)[C@@H]2O)cc1)Nc1nccs1	none (no result: HCV inh, Lassa entry inh, Marburg entry inh)
Cc1cc(Cl)n2c(nc3ccccc32)c1C#N	HCV inh inconclusive, Lassa entry inh inconclusive, FMDV antiviral 7.94µM, Marburg entry inh 4.47µM
Cc1cc(C(=O)N2CCCC(CCC(=O)N3CCN(c4ccccn4)CC3)C2)c(C)o1 (configuration not stated)	none
CCOc1ccc(S(=O)(=O)N2CCN(C(=O)c3oc4ccc(OC)cc4c3C)CC2)cc1	HCV inh inconclusive, Lassa entry inh inconclusive, FMDV antiviral inconclusive, Marburg entry inh inconclusive
COc1cc2c(C(F)(F)F)c(-c3ccsc3)oc(=O)c2cc1OC	none (no result: Lassa entry inh, Marburg entry inh)
CCn1c(SCC(=O)N2CCc3ccccc32)nnc1-c1c[nH]c2ccccc12	Lassa entry inh inconclusive, FMDV antiviral 32µM, HCMV inh inconclusive, Marburg entry inh inconclusive
CCN(CC)c1ccc(NC(=O)CN2CCN(S(=O)(=O)c3ccc(C(C)C)cc3)CC2)cc1	Lassa entry inh inconclusive (no result: HCV inh, Marburg entry inh)
CSc1nc(C)c2c(n1)N(c1cccc(C)c1)CC2	HCV inh 10µM
COCCn1c(C)cc(C(=O)CSc2nc3ccccc3c(=O)n2Cc2ccco2)c1C	HCV inh inconclusive, Lassa entry inh inconclusive, HCMV inh -69, Marburg entry inh inconclusive
Cc1ccc(C)c(NC(=O)CCOc2ccccc2)c1	HCMV inh -67!
C#CCN(C[C@@H]1[C@@H](OC(=O)Nc2cccs2)[C@@H](OC(=O)Nc2cccs2)Cn2c(=O)ccc(=O)n21)S(=O)(=O)c1ccc(C)cc1	FMDV antiviral inconclusive, HCMV inh -103 (no result: HCV inh, Lassa entry inh, Marburg entry inh)
N=c1n(CCN2CCCCC2)c2ccccc2n1CC(O)COc1ccccc1 (configuration not stated)	HCV inh 11µM, Lassa entry inh inconclusive, FMDV antiviral 40µM!, Marburg entry inh inconclusive
O=C(CCN1C(=O)c2ccccc2S1(=O)=O)Nc1ccc(F)c(F)c1F	none
COc1ccc(CN2CCOc3ccc(C(O)c4cccnc4)cc3C2)cc1O (configuration not stated)	none (no result: HCV inh, Lassa entry inh, HCMV inh, Marburg entry inh)
N[C@@H](CO)C(=O)O	none (no result: HCV inh, Lassa entry inh, HCMV inh, Marburg entry inh)
O=C(Nc1ccc(F)cc1)C(c1cccc(F)c1)N1CCN(C(=O)c2ccco2)CC1 (configuration not stated)	none (no result: HCV inh, Lassa entry inh, Marburg entry inh)
Cc1ccccc1Nc1nnc(-c2ccc(C)c(S(=O)(=O)NCC3CCCO3)c2)c2ccccc12 (configuration not stated)	HCMV inh -75.9, Marburg entry inh inconclusive (no result: HCV inh)
CCC(=O)c1cc2c(cc1NC(=O)C(C)C)OCCO2	HCV inh 6.31µM
CC(C)C(NS(C)(=O)=O)c1nnc2n1CCN(Cc1ccc(Cl)cc1)CC2 (configuration not stated)	none (no result: HCV inh, Lassa entry inh, HCMV inh, Marburg entry inh)
